# According to PubChem BioAssay (NCATS):
# Values joined by “and” are separate entries in the source; they are usually repeats but may differ in a detail not shown here. Identical values can stand only once. Records with an inconclusive call do not appear. Where a call stands in place of a potency, no number is given. Active and inactive are the calls of the source. Unless noted, the call rests on the fitted dose curve; in most records, active means well fitted curve in the direction sought with a large enough effect in the repeat runs; inconclusive means weak or mixed curves; inactive means no such curve, though single readings can be large; an effect the other way counts as inactive or inconclusive.
# Experiments:
# [1] = target: Cytochrome P450 2D6 (Homo sapiens) (UniProt P10635); assay: Cytochrome P450 family 2 subfamily D member 6 (CYP2D6) small molecule antagonists: luciferase biochemical (cell-free) qHTS assay (AID 1645840); further: nearly all actives have a fitted effect of over 55% in size; further: potency means the concentration at half of the fitted maximal effect
# Cytochrome P450 2D6 (Homo sapiens), sequence (P10635 whole entry, looked up): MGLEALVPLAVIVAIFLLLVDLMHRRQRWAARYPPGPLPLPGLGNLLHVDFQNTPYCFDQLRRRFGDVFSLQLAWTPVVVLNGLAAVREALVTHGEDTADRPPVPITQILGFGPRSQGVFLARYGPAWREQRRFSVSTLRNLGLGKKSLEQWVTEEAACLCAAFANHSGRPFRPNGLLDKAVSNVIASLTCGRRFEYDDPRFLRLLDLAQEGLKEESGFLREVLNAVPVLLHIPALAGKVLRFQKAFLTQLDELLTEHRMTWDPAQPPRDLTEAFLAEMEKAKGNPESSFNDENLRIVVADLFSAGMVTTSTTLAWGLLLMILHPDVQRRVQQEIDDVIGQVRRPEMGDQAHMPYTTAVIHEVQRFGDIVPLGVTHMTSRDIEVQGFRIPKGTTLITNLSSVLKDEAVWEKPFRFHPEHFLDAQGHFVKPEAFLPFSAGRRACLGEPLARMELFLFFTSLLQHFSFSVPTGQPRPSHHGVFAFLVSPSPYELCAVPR
# How it was run: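 P450-Glo luminescent screen: recombinant CYP2D6 enzyme–proluciferin substrate mix preincubated with compound 10 min at room temperature, then NADPH regeneration added for 1 h at room temperature. Detection reagent added for 20 min; luciferin light read as relative luminescence units.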
# [2] = target: Cytochrome P450 2C9 (Homo sapiens) (UniProt P11712); assay: Cytochrome P450 family 2 subfamily C member 9 (CYP2C9) small molecule antagonists: luciferase biochemical (cell-free) qHTS assay (AID 1645842); further: nearly all actives have a fitted effect of over 55% in size; further: potency means the concentration at half of the fitted maximal effect
# Cytochrome P450 2C9 (Homo sapiens), sequence (P11712 whole entry, looked up): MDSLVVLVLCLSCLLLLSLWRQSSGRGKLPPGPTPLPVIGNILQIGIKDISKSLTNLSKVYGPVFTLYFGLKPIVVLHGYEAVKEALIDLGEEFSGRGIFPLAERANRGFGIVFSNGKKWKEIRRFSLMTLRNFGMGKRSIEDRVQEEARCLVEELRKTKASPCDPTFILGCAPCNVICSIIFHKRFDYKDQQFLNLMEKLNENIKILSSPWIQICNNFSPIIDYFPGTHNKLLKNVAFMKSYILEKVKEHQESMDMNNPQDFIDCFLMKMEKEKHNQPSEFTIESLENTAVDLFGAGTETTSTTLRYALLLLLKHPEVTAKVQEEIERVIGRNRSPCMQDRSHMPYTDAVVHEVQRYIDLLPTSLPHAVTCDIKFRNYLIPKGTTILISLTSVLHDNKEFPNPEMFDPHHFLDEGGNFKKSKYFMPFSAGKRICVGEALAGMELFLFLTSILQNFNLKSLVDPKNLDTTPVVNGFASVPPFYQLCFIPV
# How it was run: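 Luminescence, after 20 min with luciferin detection reagent, reflected CYP2C9 turnover during a 1 h NADPH-driven reaction at 37C. Enzyme-substrate mix contained 0.4% bovine serum albumin and was preincubated with compound 10 min at room temperature.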
# [3] = Cytotoxicity counterscreen for inhibitors of SARS-CoV-2 cell entry (AID 1645845; calls by dose curve; further: nearly all actives have a fitted effect of over 50% in size; further: potency means the concentration at half of the fitted maximal effect)
# How it was run: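 Expi293F/hACE2 cells seeded overnight; cpd pin-transferred in DMSO, 1 h preincubation, + media, 48 h 37 C 5% CO2; ATPLite 1step luminescence; normalized to cells and no cells.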
# [4] = Primary qHTS to identify inhibitors of SARS-CoV-2 cell entry (AID 1645846; calls by dose curve; further: nearly all actives have a fitted effect of over 45% in size); settings: activity change, negative = inhibition: at 57.1 µM (top of the series) unless noted
# How it was run: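 Entry measured by luciferase signal 48 h after adding SARS-CoV-2-S pseudotyped MLV particles to HEK293-ACE2 cells preincubated 1 h with compounds. Normalisation: bald particles and spike particles.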
# [5] = Primary qHTS for inhibitors of nuclear receptor binding SET domain protein 2 (NSD2) in an isogenic RCH-ACV NSD2 p.E1099K mutant (9B) (AID 1645876; active means well fitted curve in the direction sought with a large enough effect; an effect the other way counts as inactive or inconclusive; further: nearly all actives have a fitted effect of over 70% in size; further: potency means the concentration at half of the fitted maximal effect)
# [6] = Primary qHTS for inhibitors of nuclear receptor binding SET domain protein 2 (NSD2) in an RCH-ACV wild type WT cells (2C) (AID 1645877; active means well fitted curve in the direction sought with a large enough effect; an effect the other way counts as inactive or inconclusive; further: nearly all actives have a fitted effect of over 70% in size; further: potency means the concentration at half of the fitted maximal effect)
# [7] = VSVG counterscreen qHTS to identify inhibitors of SARS-CoV-2 cell entry (AID 1645847; calls by dose curve; further: potency means the concentration at half of the fitted maximal effect; nearly all actives have a fitted effect of over 65% in size)
# How it was run: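 Luminescence read after 48 h infection at 37 C with VSV-G-pseudotyped MLV particles, following 1 h compound exposure of Expi293F cells stably expressing human ACE2; scaled between bald particle and VSV-G particle wells.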
smiles,measurement,setting,value
Nc1ccccc1C(=O)OCC(O)CO (configuration not stated),Potency,[1],inactive
same,Potency,[2],inactive
same,Potency,[3],inactive
same,"activity change, negative = inhibition",[4],-1.98%
same,Potency,[5],inactive
same,Potency,[6],inactive
C#C[C@]1(O)CC[C@H]2[C@@H]3CCC4=CC(=O)CCC4=C3C=C[C@@]21CC,Potency,[1],0.977 µM (active)
same,Potency,[2],inactive
same,Potency,[3],inactive
same,Potency,[5],inactive
same,Potency,[6],inactive
c1ccc2c(c1)Sc1ccccc1N2CC1CN2CCC1CC2 (configuration not stated),Potency,[1],0.123 µM (active)
same,Potency,[2],inactive
same,Potency,[7],0.383 µM (active)
CCCC[N+]1(C)[C@@H]2CC(OC(=O)[C@H](CO)c3ccccc3)C[C@H]1[C@@H]1O[C@@H]12 (some centres not stated),Potency,[1],2.75 µM (active)
same,Potency,[2],inactive
same,Potency,[3],inactive
same,"activity change, negative = inhibition",[4],-15.6%
same,Potency,[5],inactive
same,Potency,[6],inactive
CCC(=O)O[C@H]1CC[C@H]2[C@@H]3CCC4=CC(=O)CC[C@]4(C)[C@H]3CC[C@]12C,Potency,[1],16.9 µM (active)
same,Potency,[2],24.5 µM (active) and 10.7 µM (active)
same,Potency,[3],inactive
same,Potency,[5],23.7 µM (active)
CC1=C2[C@H]3OC(=O)[C@@H](C)[C@@H]3CC[C@@]2(C)C=CC1=O,Potency,[1],inactive
same,Potency,[2],inactive
same,Potency,[3],inactive
same,"activity change, negative = inhibition",[4],2.07%
same,Potency,[5],inactive
same,Potency,[6],inactive
CCN(Cc1ccc(Cl)nc1)/C(=C/[N+](=O)[O-])NC,Potency,[1],inactive
same,Potency,[2],inactive
same,Potency,[5],inactive
same,Potency,[6],inactive
Cc1nnc2n1-c1sc(CCC(=O)N3CCOCC3)cc1C(c1ccccc1Cl)=NC2,Potency,[1],inactive
same,Potency,[2],inactive
same,Potency,[3],inactive
same,Potency,[5],inactive
same,Potency,[6],inactive
CCN(CC)CCOC(=O)C(C)(c1ccccc1)c1ccccc1,Potency,[1],1.38 µM (active)
same,Potency,[2],3.89 µM (active)
same,Potency,[5],inactive
CCN1CCCC1CNC(=O)C(O)(c1ccccc1)c1ccccc1 (configuration not stated),Potency,[1],3.09 µM (active)
same,Potency,[2],inactive
same,Potency,[5],inactive
same,Potency,[6],inactive
NC1(c2ccccc2)CCCCC1,Potency,[1],28 µM (active)
same,Potency,[2],inactive
same,Potency,[5],17.1 µM (active)
same,Potency,[6],24.1 µM (active)
CCN(CC)C(C)C(=O)c1ccccc1 (configuration not stated),Potency,[1],inactive
same,Potency,[2],inactive
same,Potency,[5],inactive
same,Potency,[6],inactive
C[C@]12CC[C@H]3[C@@H](CCC4=CC(=O)CC[C@@]43C)[C@@H]1CC[C@@H]2C(=O)O,Potency,[1],inactive
same,Potency,[2],inactive
same,Potency,[5],inactive
same,Potency,[6],inactive
COc1cc(N)c(Cl)cc1C(=O)NC1CN2CCC1CC2 (configuration not stated),Potency,[1],15.5 µM (active)
same,Potency,[2],inactive
same,Potency,[5],inactive
same,Potency,[6],inactive
CCOC(=O)NC(O)C(Cl)(Cl)Cl (configuration not stated),Potency,[1],inactive
same,Potency,[2],inactive
same,Potency,[5],inactive
same,Potency,[6],inactive
COc1cc(CC(C)N)c(OC)cc1Br (configuration not stated),Potency,[1],29.2 µM (active)
same,Potency,[2],inactive
same,Potency,[5],10.1 µM (active)
same,Potency,[6],8.96 µM (active)
CCNc1nc(Cl)nc(NCC)n1,Potency,[1],inactive
same,Potency,[2],inactive
same,Potency,[5],inactive
same,Potency,[6],inactive
C[N+](C)(C)CCOC(=O)C(O)(c1ccccc1)c1ccccc1,Potency,[1],15.5 µM (active)
same,Potency,[2],inactive
same,Potency,[5],inactive
same,Potency,[6],inactive
CCS(=O)(=O)C(C)(C)S(=O)(=O)CC,Potency,[1],inactive
same,Potency,[2],inactive
same,Potency,[5],inactive
same,Potency,[6],inactive
CN(C)CCc1c[nH]c2ccc(O)cc12,Potency,[1],31 µM (active)
same,Potency,[2],inactive
same,Potency,[5],inactive
same,Potency,[6],inactive
O=c1[nH]c2cc(Cl)ccc2n1C1CCNCC1,Potency,[1],19.5 µM (active)
same,Potency,[2],inactive
same,Potency,[5],inactive
same,Potency,[6],inactive
CC(C(O)c1ccccc1)N(C)C/C=C/c1ccccc1 (configuration not stated),Potency,[1],0.0389 µM (active)
same,Potency,[3],inactive
C[N+]1(CCC(C(N)=O)(c2ccccc2)c2ccccc2)CCCCC1,Potency,[1],15.5 µM (active)
same,Potency,[2],inactive
same,Potency,[5],inactive
same,Potency,[6],inactive
ClC1=C(Cl)C2(Cl)C(CBr)CC1(Cl)C2(Cl)Cl (configuration not stated),Potency,[1],inactive
same,Potency,[2],inactive
same,Potency,[5],inactive
same,Potency,[6],inactive
COc1ccc(OC)c(CC(C)N)c1 (configuration not stated),Potency,[1],6.05 µM (active)
same,Potency,[2],inactive
same,Potency,[5],inactive
same,Potency,[6],inactive
COc1cc(CC#N)cc(OC)c1OC,Potency,[1],inactive
same,Potency,[2],inactive
same,Potency,[5],inactive
same,Potency,[6],inactive
CC(Cc1ccc2c(c1)OCO2)NO (configuration not stated),Potency,[1],61.1 µM (active)
same,Potency,[2],38.6 µM (active)
same,Potency,[5],inactive
same,Potency,[6],inactive
O=C1NCN(c2ccccc2)C12CCN(CCCOc1ccc(F)cc1)CC2,Potency,[1],0.347 µM (active)
same,Potency,[2],inactive
same,Potency,[5],6.68 µM (active)
same,Potency,[6],7.5 µM (active)
CCc1ccc(C2CCNCC2)cc1,Potency,[1],0.347 µM (active)
same,Potency,[2],inactive
same,Potency,[5],inactive
same,Potency,[6],inactive
ClCc1cccc(Cl)c1,Potency,[1],20.4 µM (active)
same,Potency,[2],inactive
same,Potency,[5],inactive
same,Potency,[6],inactive
CCOC(=O)NC(C)(C)Cc1ccc(Cl)cc1,Potency,[1],inactive
same,Potency,[2],15.5 µM (active)
same,Potency,[5],inactive
same,Potency,[6],inactive
CCO[C@H]1O[C@@H]2OC3(C)CC[C@H]4[C@H](C)CC[C@@H]([C@H]1C)[C@@]24OO3,Potency,[1],inactive
same,Potency,[2],15.5 µM (active)
same,Potency,[5],2.99 µM (active)
same,Potency,[6],3.35 µM (active)
OC(O)C(Cl)(Cl)Cl,Potency,[1],inactive
same,Potency,[2],inactive
same,Potency,[5],inactive
same,Potency,[6],inactive
C[C@]12CC[C@H]3[C@@H](CCC4=CC(=O)CC[C@@H]43)[C@@H]1CC[C@@H]2O,Potency,[1],inactive
same,Potency,[2],inactive
same,Potency,[6],inactive
Oc1c(Br)cc(Br)cc1Br,Potency,[1],inactive
same,Potency,[2],inactive
same,Potency,[5],inactive
same,Potency,[6],inactive
CC[C@H]1C[C@H]2[C@@H]3CCC4=CC(=O)CC[C@@H]4[C@H]3CC[C@]2(C)[C@H]1O,Potency,[1],inactive
same,Potency,[3],inactive
same,Potency,[4],inactive
C1CN2CCC1CC2,Potency,[1],inactive
same,Potency,[2],inactive
same,Potency,[5],inactive
same,Potency,[6],inactive
CCCOC(=O)Cc1ccc(OCC(=O)N(CC)CC)c(OC)c1,Potency,[1],inactive
same,Potency,[2],inactive
same,Potency,[5],inactive
same,Potency,[6],inactive
O=C(CCCCl)c1ccc(F)cc1,Potency,[1],inactive
same,Potency,[2],inactive
same,Potency,[5],inactive
same,Potency,[6],inactive
CN1C(=O)CN=C(c2ccccc2)c2cc([N+](=O)[O-])ccc21,Potency,[1],inactive
same,Potency,[2],inactive
same,Potency,[5],inactive
same,Potency,[6],inactive
C[C@H]1C(=O)O[C@@H]2CCN3CC=C(COC(=O)[C@](C)(O)[C@]1(C)O)[C@H]23,Potency,[1],inactive
same,Potency,[2],inactive
same,Potency,[6],23.7 µM (active)
CN1C(=O)[C@@H](NC(=O)c2cc3ccccc3[nH]2)N=C(c2ccccc2)c2ccccc21,Potency,[1],inactive
same,Potency,[2],2.75 µM (active)
same,Potency,[5],inactive
same,Potency,[6],inactive
CCOC(C(=O)OCCN(C)C)(c1ccccc1)c1ccccc1,Potency,[1],1.38 µM (active)
same,Potency,[2],3.09 µM (active)
same,Potency,[5],inactive
same,Potency,[6],inactive
COCC(=O)N(c1c(C)cccc1C)C(C)C(=O)OC (configuration not stated),Potency,[1],inactive
same,Potency,[2],inactive
same,Potency,[5],inactive
same,Potency,[6],inactive
CCOC(=O)C(c1c(O)c2ccccc2oc1=O)c1c(O)c2ccccc2oc1=O,Potency,[1],inactive
same,Potency,[2],3.09 µM (active)
same,Potency,[5],inactive
same,Potency,[6],inactive
CC1Sc2c(C(=O)O)c(=O)c3cc(F)c(N4CCNCC4)cc3n21 (configuration not stated),Potency,[1],inactive
same,Potency,[2],inactive
same,Potency,[5],inactive
same,Potency,[6],inactive
CCC(=O)OC1(c2ccccc2)CCN(C)CC1,Potency,[1],37.5 µM (active)
same,Potency,[2],inactive
same,Potency,[5],inactive
same,Potency,[6],inactive
CN1C[C@@H](NS(=O)(=O)N(C)C)C[C@@H]2c3cccc4c3c(cn4C)C[C@H]21,Potency,[1],2.19 µM (active)
same,Potency,[2],inactive
same,Potency,[5],inactive
same,Potency,[6],inactive
C[C@H](CN1CCOCC1)C(C(=O)N1CCCC1)(c1ccccc1)c1ccccc1,Potency,[1],38.6 µM (active)
same,Potency,[5],inactive
same,Potency,[6],inactive
C[C@H](N)[C@H](O)c1ccc(O)c(O)c1,Potency,[2],inactive
same,"activity change, negative = inhibition",[4],-20.4%
same,Potency,[5],inactive
same,Potency,[6],inactive
CCCCCCCCCCCC[N+](C)(C)CCOc1ccccc1,Potency,[1],1.74 µM (active)
same,Potency,[3],20 µM (active)
same,Potency,[5],1.33 µM (active)
same,Potency,[6],0.944 µM (active)
CNC(C)Cc1ccccc1OC (configuration not stated),Potency,[2],inactive
same,Potency,[3],inactive
same,Potency,[4],inactive
